The results in this text go back to publication PMC6792352, “Limited Chemical Structural Diversity Found to Modulate Thyroid Hormone Receptor in the Tox21 Chemical Library” (Environmental Health Perspectives, 2019).

Read-outs that look alike come from different tables or passages of the source. In all, about 7,300 compounds were measured (“AC50”: median about 90,000 nM, lowest 2% from about 20,000 nM on). This is one part of the list.

This experiment deals with thyroid hormone receptor (endogenous TRα and TRβ). More on the design: species or system GH3-TRE-Luc (rat pituitary); GH3-TRE-Luc luciferase reporter transactivation, agonist mode, qHTS; RXR ligands can also activate indirectly.

Regarding `O=C(O)Cc1cc(I)c(Oc2ccc(O)c(I)c2)c(I)c1` [Tiratricol], the AC50 (read-out: TR_LUC_GH3_Agonist_AC50, agonist mode, primary qHTS, 24 h) is 0.000154 µM.

On to `Cc1ccc(O)cc1` [Cresol], for which the AC50 (read-out: TR_LUC_GH3_Agonist_AC50, agonist mode, primary qHTS, 24 h, TR_LUC_GH3_Agonist_AC50 (uM)) turned out to be 25 µM.
